In one test the target is MTG1. In words: pooled miR-30 sensor sort-seq; sequence = guide strand. The note with it: shRNA.
Sequence TTTGTTGAGGGTGTACAGCAGG showed a sensor-assay potency score (higher = more potent) of -0.227. Same read-out and setting: the result for TTTCCCTTTCCTGAGGTGCTGC reads -0.722; that for TTATAGCTTTAACTCCTTCTGA, -0.275.

The next test has as its target MTMR14. The test is described as above. The settings on record: shRNA.
In turn, TTTGGAATCACGCTGAAACAGT came in with a sensor-assay potency score (higher = more potent) of -0.856. TTCGTGTTTGGAATCACGCTGA: the sensor-assay potency score (higher = more potent) turned out to be 0.52. On the same count and under the same terms, the result for TCGAAGAGCACAGTCCTCCTCC reads -0.118. Same read-out and setting: the result for TTGAACAGGATTACTGGGCAGA reads -0.111; that for TATTTGACTGACAGGTATCGAA, -0.898; that for TGACAGGTATCGAAGCAGCTTG, -1.11.

Sequence TGAGATACAGTGTACCAGCAGC showed a sensor-assay potency score (higher = more potent) of -0.892. Still for that read-out and setting: next, TGAAACAGTAGTCTCGGCCAAA: -1.3; TTATTTTGTGATCTGTGTCAAA: -0.837. On the same count and under the same terms, next, TTTGCTGAGCCGATCTACCAAC: -1.14; TTTGTGATCTGTGTCAAACTGC: 0.417. Same read-out and setting: the result for TTGTCCACCTTCTCAGAGGAGG reads -1.29.

These data come from the OligoGym collection.
Also: reference of the scale not given here.
